Only a selection was taken, and hits are over-represented in it overall.
YB-1 expr inh = YB-1 expression inhibition | 0.37% of 30,000 active | U2OS, qRT-PCR YB-1 vs CDIP delta delta Cp, 16 h; active compounds read high; zero = DMSO, each unit about twofold | AID 434959 | delta delta Cp (YB-1 minus CDIP) (concentration not given with the values);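 active means delta delta Cp rounded down to an integer at or above 3, about 3 SD of DMSO wells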;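 further: higher means less YB-1 transcript or more CDIP transcript relative to DMSO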
ROS inducer = raises reactive oxygen species in U2OS cancer cells; 2% of 46,000 active; U2OS ROS induction, H2DCF-DA fluorescence; AID 624156; ROS induction (% of piperlongumine), % at 10 µM; in the data active means ROS induction above about 79%, passing the limit was not always enough
MITF inh = blocks MITF activity | TRPM1 promoter luciferase, luminescence, 24 h | inhibition, % (no concentration beside the values) | 0.28% of 37,000 active | AID 2240; in the data active means inhibition above about 85%;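 further: human melanocyte line stably carrying TRPM1 promoter luciferase reporter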
NOMO-1 viab = STK33 inhibitor candidate reducing NOMO-1 cell viability; NOMO-1 AML viability, CellTiter-Glo luminescence, 72 h; inhibition, % (test concentration not listed); 7.5% of 37,000 active; in the data active means inhibition above about 80%
PD-1 reverse act = reversal of PD-1 mediated T-cell inhibition; AID 2316; 29,000 tested, under 10 active; activation, % (no concentration beside the values); primary human CD4 T cells, PD-L1 beads, CellTiter-Glo 96 h; call rule not given here
Each line names hits and unclear results; the compound was inactive in the other large screens.

CCC(C)c1ccc(NC(=O)c2cc3ccccc3o2)cc1 (configuration not stated)	none (no result: YB-1 expr inh, MITF inh, NOMO-1 viab, PD-1 reverse act)
C[C@@H]1CN([C@@H](C)CO)C(=O)c2cc(NC(=O)Nc3ccc(C(F)(F)F)cc3)ccc2O[C@@H]1CN(C)C(=O)Nc1ccc(C(F)(F)F)cc1	NOMO-1 viab 113.6
Cc1cc(C(=O)Nc2cccc3c2O[C@H](CN(C)Cc2ccc(C(=O)Nc4ccccc4N)cc2)[C@H](C)CN([C@H](C)CO)C3=O)n(C)n1	NOMO-1 viab 126.7
C[C@@H]1CN([C@@H](C)CO)C(=O)c2cccc(NS(=O)(=O)c3ccc(Cl)cc3)c2O[C@H]1CN(C)S(=O)(=O)c1cccs1	none (no result: PD-1 reverse act)
COc1ccc(-c2nc(CNS(=O)(=O)c3ccc(NC(C)=O)cc3)cs2)cc1	none (no result: YB-1 expr inh, MITF inh, NOMO-1 viab, PD-1 reverse act)
C[C@@H]1CN([C@@H](C)CO)C(=O)Cc2cc(NC(=O)Nc3ccc4c(c3)OCO4)ccc2O[C@@H]1CN(C)Cc1ccc(Oc2ccccc2)cc1	NOMO-1 viab 106.6
C[C@@H]1CN([C@H](C)CO)C(=O)c2cc(NC(=O)Nc3cccc4ccccc34)ccc2O[C@H]1CN(C)Cc1ccc(-c2ccccc2)cc1	NOMO-1 viab 118
C[C@@H]1CN([C@@H](C)CO)C(=O)Cc2cc(NS(=O)(=O)c3ccc(Cl)cc3)ccc2O[C@@H]1CN(C)S(=O)(=O)c1cn(C)cn1	none
C[C@H](CO)N1C[C@H](C)[C@H](CN(C)C(=O)Nc2ccc(C(F)(F)F)cc2)Oc2ccc(NC(=O)Nc3ccc(F)cc3)cc2C1=O	ROS inducer 96.2, NOMO-1 viab 104.0
Cc1ccc(CNC(=O)CCCc2nnc3n4nc(C)nc4c4ccccc4n23)cc1	none (no result: YB-1 expr inh, MITF inh, NOMO-1 viab, PD-1 reverse act)
COc1ccc(Cn2nnc3c(=O)[nH]c(C4CCCN(S(=O)(=O)c5ccccc5)C4)nc32)cc1 (configuration not stated)	ROS inducer 139.1 (no result: YB-1 expr inh, MITF inh, NOMO-1 viab, PD-1 reverse act)
C[C@H]1CN([C@@H](C)CO)C(=O)c2cccc(NC(=O)Nc3ccc4c(c3)OCO4)c2O[C@@H]1CN(C)Cc1ccc(-c2ccccc2)cc1	none
O=C(ON1C(=O)c2ccccc2C1=O)c1ccco1	NOMO-1 viab 115.3
COc1ccc(-c2cn(S(=O)(=O)c3ccccc3OC)nc2N)cc1OC	none (no result: YB-1 expr inh)
CS(=O)(=O)N1CCN(CC(O)Cn2c3ccc(Cl)cc3c3cc(Cl)ccc32)CC1 (configuration not stated)	none (no result: YB-1 expr inh, ROS inducer, PD-1 reverse act)
CCOC(=O)C(C)Oc1ccc2c(-c3ccccc3)cc(=O)oc2c1 (configuration not stated)	ROS inducer 106.5, NOMO-1 viab 109.0
C[C@@H]1CCCCO[C@H](CN(C)C(=O)Nc2ccc(C(F)(F)F)cc2)[C@@H](C)CN([C@H](C)CO)C(=O)c2cc(NS(=O)(=O)c3ccc(F)cc3)ccc2O1	none (no result: PD-1 reverse act)
C[C@H]1CN([C@@H](C)CO)C(=O)Cc2cc(NC(=O)Nc3ccc(F)cc3)ccc2O[C@@H]1CN(C)Cc1ccc(Cl)c(Cl)c1	NOMO-1 viab 96
CCCCCC(=O)O[C@]1(C(C)=O)CCC2C3CCC4=CC(=O)CC[C@]4(C)C3CC[C@@]21C (some centres not stated)	NOMO-1 viab 110.0 (no result: PD-1 reverse act)
O=C(Nc1ccccc1)c1cc([N+](=O)[O-])ccc1NCc1cccnc1	none (no result: YB-1 expr inh)
Cc1ccc(S(=O)(=O)Nc2ccc3c(c2)CC(=O)N([C@H](C)CO)C[C@@H](C)[C@@H](CN(C)Cc2ccc(Oc4ccccc4)cc2)O3)cc1	NOMO-1 viab 115.0
O=c1cc(CSc2nc3ccccc3s2)c2ccccc2[nH]1	none (no result: YB-1 expr inh, MITF inh, NOMO-1 viab, PD-1 reverse act)
C=C1C(=O)O[C@@H]2C[C@H](C)[C@@]3(O)C[C@H](O)[C@@](C)(C[C@@H](OC(=O)C(C)C)[C@@H]12)O3	NOMO-1 viab 118.6
COc1ccc(NC(=O)Nc2ccc3c(c2)CC(=O)N([C@@H](C)CO)C[C@H](C)[C@@H](CN(C)Cc2ccc(-c4ccccc4)cc2)O3)cc1	none (no result: PD-1 reverse act)
O=C(Nc1cccc(Cn2cccn2)c1)c1cc(-c2ccncc2)nc2ccc(Br)cc12	none (no result: YB-1 expr inh, ROS inducer, PD-1 reverse act)
O=C(CSc1nnc(-c2ccccc2O)n1-c1ccccc1)NC1CCCCC1	none (no result: YB-1 expr inh, ROS inducer)
Cc1ccc(N(C(C)C(=O)Nc2ccc(Cl)cc2)S(C)(=O)=O)cc1C (configuration not stated)	none (no result: YB-1 expr inh)
C[C@@H]1CN([C@@H](C)CO)C(=O)CCCn2nncc2CO[C@H]1CN(C)C(=O)c1ccc2ccn(C)c2c1	ROS inducer 94.0 (no result: MITF inh, NOMO-1 viab, PD-1 reverse act)
O=C(CN1C(=O)C2C3C=CC(C4CC34)C2C1=O)Nc1ccc(Oc2ccccc2Cl)cc1 (configuration not stated)	none (no result: YB-1 expr inh, ROS inducer, PD-1 reverse act)
COc1c(Cc2ccccc2O)c(O)c(Cc2ccccc2O)c(O)c1C(=O)CCc1ccccc1	MITF inh 91, NOMO-1 viab 106
O=C(Oc1ccccc1OC(=O)c1ccccc1)c1ccccc1	NOMO-1 viab 115
COc1ccccc1OCc1nc(-c2ccccc2)cs1	none
[N-]=[N+]=NCc1ccccc1C[C@]1(C(=O)N2CCCCC2)COC(c2ccc(OCCCO)cc2)=N1	none (no result: MITF inh, NOMO-1 viab, PD-1 reverse act)
COc1ccc(S(=O)(=O)Nc2ccc3c(c2)CC(=O)N([C@H](C)CO)C[C@@H](C)[C@H](CN(C)Cc2ccc(Oc4ccccc4)cc2)O3)cc1	NOMO-1 viab 124.1
C[C@@H]1CN([C@H](C)CO)C(=O)c2cccc(NC(=O)C3CC3)c2O[C@@H]1CN(C)Cc1ccc(C(F)(F)F)cc1	none
C=C1C(=O)O[C@H]2C1[C@H](OC(=O)/C(C)=C/CO)C/C(C)=C\CC[C@@]1(C)OC21 (some centres not stated)	NOMO-1 viab 121.6
C[C@@H]1CN([C@H](C)CO)C(=O)c2cccc(NC(=O)Nc3ccc4c(c3)OCO4)c2O[C@@H]1CN(C)Cc1ccc(Cl)c(Cl)c1	none
CN(C)c1nc(Cl)nc(N(C#N)CN2C(=O)c3ccccc3C2=O)n1	ROS inducer 168, NOMO-1 viab 105
Cc1cc(Sc2nnc(/N=C/N(C)C)s2)c2ccccc2n1	ROS inducer 192 (no result: YB-1 expr inh, MITF inh, NOMO-1 viab, PD-1 reverse act)
Cc1ccc(S(=O)(=O)Nc2ccc3c(c2)C(=O)N([C@H](C)CO)C[C@H](C)[C@H](CN(C)Cc2ccc(C(F)(F)F)cc2)OCCCC[C@@H](C)O3)cc1	NOMO-1 viab 126
C[C@@H]1CN([C@H](C)CO)C(=O)c2cccc(NC(=O)Nc3ccc4c(c3)OCO4)c2O[C@H]1CN(C)Cc1ccc(C(=O)Nc2ccccc2N)cc1	NOMO-1 viab 127
Cc1ccc(C(Nc2ccccn2)c2ccc3ccc(C)nc3c2O)cc1 (configuration not stated)	NOMO-1 viab 132 (no result: YB-1 expr inh)
COc1ccc(S(=O)(=O)NCCc2ccc(OC)c(OC)c2)cc1Cl	none (no result: YB-1 expr inh)
COC(=O)c1ccc(NC(=O)CCC(=O)c2ccc(Br)cc2)cc1	none (no result: YB-1 expr inh, ROS inducer, PD-1 reverse act)
Cc1noc(C)c1S(=O)(=O)Nc1ccc2c(c1)CC(=O)N([C@H](C)CO)C[C@@H](C)[C@H](CN(C)CC1CCCCC1)O2	ROS inducer 109
CCOC(=O)c1ccc(COc2ccc(-c3cnc4ccccc4n3)cc2)o1	none (no result: YB-1 expr inh, ROS inducer, PD-1 reverse act)
